ChEMBL document CHEMBL1201862, “PubChem BioAssay data set” (2004)
Hit rate of the full screen: of about 420,000 compounds, about 64,000 (15%) were called active. Roughly 27% stayed inconclusive and do not appear here. This is one part of a sample in which actives are shown more often than they occur. No cut-off for these calls is given here.

Target: Tyrosyl-DNA phosphodiesterase 1 (Homo sapiens) (UniProt Q9NUW8)
Experiment: qHTS for Inhibitors of human tyrosyl-DNA phosphodiesterase 1 (TDP1): qHTS in cells in absence of CPT.
Format: functional

Tyrosyl-DNA phosphodiesterase 1 (Homo sapiens), sequence (Q9NUW8 whole entry): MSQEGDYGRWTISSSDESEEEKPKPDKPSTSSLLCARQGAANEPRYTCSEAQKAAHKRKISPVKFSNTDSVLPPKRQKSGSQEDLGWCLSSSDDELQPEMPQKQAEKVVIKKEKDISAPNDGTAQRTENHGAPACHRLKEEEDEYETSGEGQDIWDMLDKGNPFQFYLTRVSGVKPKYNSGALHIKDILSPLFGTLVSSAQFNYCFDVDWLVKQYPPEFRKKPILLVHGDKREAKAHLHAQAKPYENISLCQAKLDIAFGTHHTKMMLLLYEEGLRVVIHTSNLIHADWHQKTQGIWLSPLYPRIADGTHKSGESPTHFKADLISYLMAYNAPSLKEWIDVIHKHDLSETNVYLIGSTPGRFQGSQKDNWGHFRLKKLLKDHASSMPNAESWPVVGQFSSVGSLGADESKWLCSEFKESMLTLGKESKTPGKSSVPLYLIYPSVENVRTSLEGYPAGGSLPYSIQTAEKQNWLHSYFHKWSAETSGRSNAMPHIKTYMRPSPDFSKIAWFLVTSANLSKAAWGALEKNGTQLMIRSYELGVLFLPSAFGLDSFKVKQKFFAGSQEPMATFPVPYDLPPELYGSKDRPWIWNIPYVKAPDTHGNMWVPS

Potency, active:
CC(C)C(C)c1cccc2c1NC=S2C(C)C(C)C (stereo not drawn) 5.62 µM
CN(C)c1ccc(/C=C/c2cccc3c2N(CCCCI)C=S3/C=C/c2ccc(N(C)C)cc2)cc1 (stereo not drawn) 15.8 µM
CCOc1ccc(N2C(=O)c3ccccc3N/C2=C\N2CCN(C(=O)c3ccco3)CC2)cc1 10 µM
COc1ccccc1/C=C/C(=O)c1cccs1 5.96 µM
COc1ccc(OC)c(/C=C/c2cccc3c2N(CCCCI)C=S3/C=C/c2cc(OC)ccc2OC)c1 (stereo not drawn) 7.08 µM
O=C(/C=C/c1ccc(Cl)cc1)c1cccs1 7.5 µM
ICCCCN1C=S(CI)c2ccccc21 (stereo not drawn) 8.91 µM
Cc1cccc2c1N(CCCCI)C=S2C (stereo not drawn) 3.98 µM
